# In the supplement of paper PMC10503962:
# Test system: Trichuris muris adult worms
# Assay: mean motility score (Paragon pixel variance) of adult worms (arbitrary units); higher = more motile worms, i.e. less anthelmintic effect; extreme values may be limits of the assay
# Conditions: 100 µM; 24 h
# Summary of the method: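 Motility score was obtained through Paragon pixel-variance analysis and averaged across replicate wells. To generate it, single adult Trichuris muris worms taken from infected NOD SCID mice were kept for 24 h at 37°C and 5% CO2 in 96-well plates, each well holding 100 μL RPMI-1640 plus antibiotics and drug at 100 μM (1% v/v DMSO). The plates were then recorded on an automated phenotyping platform (200 frames, 100 ms apart).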
row,Compound,mean motility score
1,COC1=CC(=O)C[C@@H](C)[C@]12Oc1c(Cl)c(OC)cc(OC)c1C2=O [griseofulvin],1250
2,N[C@@H](CC(=O)O)C(=O)O [aspartic acid],3610
3,Cl.O=C1CC2(CCCC2)CC(=O)N1CCCCN1CCN(c2ncccn2)CC1 [buspirone hydrochloride],4250
4,CCCCCCCCCCC[C@@H](C[C@@H]1OC(=O)[C@H]1CCCCCC)OC(=O)[C@H](CC(C)C)NC=O [orlistat],3180
5,CCOC(=O)[C@H](CCc1ccccc1)N[C@@H](C)C(=O)N1Cc2cc(OC)c(OC)cc2C[C@H]1C(=O)O.Cl [moexipril hydrochloride],3680
6,CC1(C)NC(=O)N(c2ccc([N+](=O)[O-])c(C(F)(F)F)c2)C1=O [nilutamide],1900
7,CCOc1cc(N)c(Cl)cc1C(=O)NCC1CN(Cc2ccc(F)cc2)CCO1 (centres undefined) [mosapride],2610
8,OCCO [ethylene glycol],3150
9,CC[C@H](C)C(=O)O[C@H]1C[C@@H](C)C=C2C=C[C@H](C)[C@H](CC[C@@H]3C[C@@H](O)CC(=O)O3)[C@H]21 [lovastatin],96.7
10,Nc1ncn([C@@H]2O[C@H](CO)[C@@H](O)[C@H]2O)c(=O)n1 [azacitidine],4300
11,COC(=O)c1ccccc1O [methyl salicylate],3260
12,c1ccc(CC2=NCCN2)cc1 [tolazoline],1230
13,CNC[C@H](O)c1cccc(O)c1 [phenylephrine],3950
14,CCOC(=O)C1=C(COCCN)NC(C)=C(C(=O)OC)C1c1ccccc1Cl (centres undefined) [amlodipine],8.67
15,CCN(CC)CCOC(=O)C1(C2CCCCC2)CCCCC1.Cl [dicyclomine hydrochloride],4250
16,C[C@H](Cc1cc2c(c(C(N)=O)c1)N(CCCO)CC2)NCCOc1ccccc1OCC(F)(F)F [silodosin],3810
17,NC(N)=O [urea],4760

row,Compound,mean motility score
1,Cc1cn([C@H]2C=C[C@@H](CO)O2)c(=O)[nH]c1=O [stavudine],2180
2,COc1cccc2c1C(=O)c1c(O)c3c(c(O)c1C2=O)C[C@@](O)(C(=O)CO)C[C@@H]3O[C@H]1C[C@H](N)[C@H](O)[C@H](C)O1 [doxorubicin],2090
3,CC(=O)O[C@H]1C(=O)[C@@]2(C)[C@H]([C@H](OC(=O)c3ccccc3)[C@]3(O)C[C@H](OC(=O)[C@H](O)[C@@H](NC(=O)c4ccccc4)c4ccccc4)C(C)=C1C3(C)C)[C@]1(OC(C)=O)CO[C@@H]1C[C@@H]2O [paclitaxel],1480
4,CCCCc1nc(Cl)c(CO)n1Cc1ccc(-c2ccccc2-c2nn[nH]n2)cc1 [losartan],3650
5,CCCN[C@H]1CCc2nc(N)sc2C1.Cl.Cl [pramipexole dihydrochloride],3620
6,CC(C)(C)NCC(O)c1ccc(O)c(CO)c1.O=S(=O)(O)O (centres undefined) [albuterol sulfate],1690
7,Clc1ccc2c(c1)C(N1CCNCC1)=Nc1ccccc1O2 [amoxapine],804
8,CCN(CC)CCOc1ccc2nc(N(C)C)sc2c1.Cl.Cl [diamthazole dihydrochloride],4190
9,CCOC(=O)[C@H](CCc1ccccc1)N[C@@H](C)C(=O)N1[C@H](C(=O)O)C[C@@H]2CCC[C@@H]21 [ramipril],3060
10,Cc1ccc(C)c(OCCCC(C)(C)C(=O)O)c1 [gemfibrozil],3280
11,CCN1CCN(c2cc(-c3ccc(F)cc3)c3c(n2)CCCCCC3)CC1 [blonanserin],3080
12,COC(=O)[C@H]1[C@H]2C[C@@H]3c4[nH]c5cc(OC)ccc5c4CCN3C[C@H]2C[C@@H](OC(=O)c2cc(OC)c(OC)c(OC)c2)[C@@H]1OC [reserpine],2180
13,CCC(NC(C)C)C(O)c1ccc(O)c2nc(O)ccc12.Cl (centres undefined) [procaterol hydrochloride],2060
14,CNCc1ccc(-c2[nH]c3cc(F)cc4c3c2CCNC4=O)cc1 [rucaparib],1130
15,O=c1[nH]c(=O)n([C@H]2C[C@H](O)[C@@H](CO)O2)cc1F [floxuridine],2280
16,COc1ccc(C(=O)CC(=O)c2ccc(C(C)(C)C)cc2)cc1 [avobenzone],3070
17,C[C@]12CC[C@@H]3c4ccc(O)cc4CC[C@H]3[C@@H]1CCC2=O [estrone],2280
